The target in assay [1] is Lysosomal acid glucosylceramidase (Homo sapiens) (UniProt P04062). The assay is described as follows: Glucocerebrosidase-p2 (AID 348; in the data active = potency below about 10 µM; also: potency is read from the fitted curve at half-maximal effect). To be noted: purified GBA, blue fluorogenic substrate, 40 min. In outline:
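Compounds titrated from 0.6 nM upwards against 0.2 nM enzyme in pH 5.9 citric acid/KH2PO4, taurocholate, tween-20; blue fluorogenic substrate 80 uM, 40 min room temperature, stopped and read Ex 365/Em 440 for AC50.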

Assay [2] in a line: AP1 Signaling Pathway (AID 357).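 Also: ME-180 reporter cells stimulated with EGF at its EC50 level; % is scaled to controls: 0 for no effect and ±100 for the full control effect.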 Particulars: ME-180 AP-1-bla reporter, EGF-induced, beta-lactamase ratio, 5 h; at 7.69 µM (top of the series) unless noted. In outline:
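First, ME-180 AP-1-bla cells were cultured overnight at 37 °C in low-serum Opti-MEM. Next, titrated compounds with EC50 EGF were incubated 5 hours. Finally, CCF4 was added for 2.5 hours and the 460/530 nm ratio recorded.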

Assay [3] is described as follows: NFAT Signaling Pathway (AID 444).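 Also: carbachol stimulus at about its EC50 of 1 µM final; % is scaled to controls: 0 for no effect and ±100 for the full control effect.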 Particulars: Jurkat NFAT-bla M1, carbachol, beta-lactamase ratio, 5 h; at 7.69 µM (top of the series) unless noted. The procedure, abridged:
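Jurkat cells with NFAT-driven β-lactamase reporter and co-expressed M1 receptor, stimulated with carbachol (final 1 uM, ~EC50), compound titration, 5 h at 37 °C. CCF4 loaded 1 h at RT; 460/530 nm ratio gave %activity and AC50.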

Assay [4] in a line: Stat Signaling Pathway (AID 446).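 Also: ME-180 cervical cancer cells given 40 pM IL-6 alongside compound; SIE-controlled beta-lactamase reporter measured as 460/530 nm FRET emission ratio; % is scaled to controls: 0 for no effect and ±100 for the full control effect.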 Particulars: ME-180 SIE beta-lactamase reporter, IL-6 stimulated, 5 h; at 7.69 µM (top of the series) unless noted. In outline: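 ME-180 SIE-bla cells; overnight plating; cpd + IL-6 40 pM, 5 h, 37 C; LiveBLAzer 2.5 h RT; 460/530 nm emission ratio. Normalized to 300 pM IL-6 and 125 nM JAK inhibitor controls.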
Assay [5] concerns the target Glucocorticoid receptor (Homo sapiens) (UniProt P04150). As to the kind of experiment: GR-EFC Redistribution (AID 451; calls by dose curve; also: potency is read from the fitted curve at half-maximal effect). Particulars: CHO-K1 GR-EFC translocation, beta-gal luminescence, 2 h. In outline: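 CHO-K1 cells expressing nuclear EA and GR-ED fragments of b-gal; compounds titrated up to 46 uM final, 2 h at 37 C. GR nuclear translocation read as complemented b-gal luminescence after 1 h RT detection.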

Assay [6] deals with Mitogen-activated protein kinase 10 (Mus musculus) (UniProt Q61831). The assay is described as follows: JNK3 AlphaScreen Assay (AID 530).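 Also: kinase came from lysate of stimulated human HepG2 cells; signal reports phosphorylation of biotinylated GST-cJun 1-79 at Ser73 with 10 µM ATP; % is scaled to controls: 0 for no effect and ±100 for the full control effect.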 Particulars: JNK3 lysate, c-Jun phosphorylation; series mostly up to 57.1 µM. In outline:
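qHTS format: compounds tested as titrations against IL-1beta/TNF-alpha-activated HepG2 lysate JNK3 with biotin-GST-cJun substrate and 10 uM ATP at room temperature. Loss of anti-phospho-cJun AlphaScreen signal indicates inhibition.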

Assay [7] addresses 3',5'-cyclic-AMP phosphodiesterase 4B (Homo sapiens) (UniProt Q07343). As to the kind of experiment: qHTS Assay for Inhibitors of PDE-IV (AID 607; active = well fitted activation curve with a large enough effect in the main read-out, with a control signal flat, not every such curve was filed as active; also: % of control where 0% means no effect). Particulars: HEK293 ACTOne CNG channel cells, membrane potential fluorescence; series mostly up to 22.9 µM. In outline: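 ACTOne HEK293 cells carry a modified cAMP-gated CNG channel and express endogenous PDE4; plated 1000 cells/well, compounds up to 22.9 uM final. Membrane-potential dye fluorescence (ex 535/em 590) was read; parental cells received 10 uM forskolin + 100 uM RO 20-1724.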

Assay [8] concerns the target Cytochrome P450 3A4 (Homo sapiens) (UniProt P08684). As to the kind of experiment: qHTS Assay for Activators of Cytochrome P450 3A4 (AID 885; active = well fitted curve in the direction sought with a large enough effect; an effect the other way counts as inactive or inconclusive; also: nearly all actives have a fitted effect of over 65% in size). To be noted: recombinant CYP3A4, Luciferin-PPXE luminescence, 60 min; series mostly up to 57.1 µM. The procedure, abridged: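 20nM CYP3A4 + 25uM Luciferin-PPXE (=KM), 200mM KPO4; cpd 10 min RT; NADPH regen, 60 min RT; stop w/ detection buffer, 20 min; luminescence. Normalized to 57 uM ketoconazole.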

Assay [9] is described as follows: qHTS Assay for Lipid Storage Modulators (AID 1519; calls by dose curve). Particulars: Drosophila S3 cells, BODIPY lipid droplet/cell ratio, laser cytometry, cells loaded with oleic acid; for activity change, negative = inhibition: at 57.5 µM (top of the series). The procedure, abridged: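 Cells seeded at 5,000 per well were treated with compounds over a concentration series and loaded with oleic acid (400 uM, as added). Lipid droplet fluorescence (488 nm excitation, 500-530 nm channel) was read by laser-scanning cytometry and normalized to 20 uM Triacsin C.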

Assay [10] can be described thus: Primary qHTS for small molecule stabilizers of the endoplasmic reticulum resident proteome: Secreted ER Calcium Modulated Protein (SERCaMP) assay (AID 1508630; active = well fitted curve in the direction sought with a large enough effect; an effect the other way counts as inactive or inconclusive; also: % is scaled to controls: 0 for no effect and ±100 for the full control effect). Particulars: SH-SY5Y GLuc-SERCaMP (Gaussia luciferase released on ER calcium loss) secretion, thapsigargin, luminescence; series mostly up to 38.4 µM. The procedure, abridged:
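GLuc-SERCaMP-expressing SH-SY5Y cells, pretreated 16 h with compound, are challenged with thapsigargin to empty ER calcium stores; after 4 h, coelenterazine is added directly to the medium and luminescence is imaged.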

Where [11] appears, read: measured here: cell count channel max response.
[12] abbreviates: measured here: lipid channel max response.

From PubChem BioAssay (NCATS) come the findings set out here.

Results filed as inconclusive are left out. Calls of active or inactive are those of the source. Unless noted, calls follow the shape of the dose curve; as a rule, active = well fitted curve in either direction with a large enough effect (not every such curve was filed as active); inconclusive = small, poorly fitted or top-dose-only effect, or another doubt; inactive = flat fitted curve, though single readings scatter.

Lysosomal acid glucosylceramidase (Homo sapiens), sequence (P04062 whole entry, looked up): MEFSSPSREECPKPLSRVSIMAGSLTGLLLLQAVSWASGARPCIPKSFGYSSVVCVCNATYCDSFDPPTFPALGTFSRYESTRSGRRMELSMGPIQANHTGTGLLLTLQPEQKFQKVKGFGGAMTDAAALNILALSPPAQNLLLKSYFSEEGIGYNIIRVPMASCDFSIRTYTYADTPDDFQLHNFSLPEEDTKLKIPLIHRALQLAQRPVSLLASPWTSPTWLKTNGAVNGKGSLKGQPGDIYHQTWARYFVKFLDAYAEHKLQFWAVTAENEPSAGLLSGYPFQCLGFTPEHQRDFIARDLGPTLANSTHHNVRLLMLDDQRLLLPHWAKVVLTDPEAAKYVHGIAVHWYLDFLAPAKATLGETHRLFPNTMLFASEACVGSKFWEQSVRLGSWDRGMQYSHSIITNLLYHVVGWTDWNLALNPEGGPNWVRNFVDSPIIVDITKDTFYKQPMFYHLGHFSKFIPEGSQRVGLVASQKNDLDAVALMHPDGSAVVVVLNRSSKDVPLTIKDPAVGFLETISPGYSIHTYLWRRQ
Glucocorticoid receptor (Homo sapiens), sequence (P04150 whole entry, looked up, the tested form may be a part): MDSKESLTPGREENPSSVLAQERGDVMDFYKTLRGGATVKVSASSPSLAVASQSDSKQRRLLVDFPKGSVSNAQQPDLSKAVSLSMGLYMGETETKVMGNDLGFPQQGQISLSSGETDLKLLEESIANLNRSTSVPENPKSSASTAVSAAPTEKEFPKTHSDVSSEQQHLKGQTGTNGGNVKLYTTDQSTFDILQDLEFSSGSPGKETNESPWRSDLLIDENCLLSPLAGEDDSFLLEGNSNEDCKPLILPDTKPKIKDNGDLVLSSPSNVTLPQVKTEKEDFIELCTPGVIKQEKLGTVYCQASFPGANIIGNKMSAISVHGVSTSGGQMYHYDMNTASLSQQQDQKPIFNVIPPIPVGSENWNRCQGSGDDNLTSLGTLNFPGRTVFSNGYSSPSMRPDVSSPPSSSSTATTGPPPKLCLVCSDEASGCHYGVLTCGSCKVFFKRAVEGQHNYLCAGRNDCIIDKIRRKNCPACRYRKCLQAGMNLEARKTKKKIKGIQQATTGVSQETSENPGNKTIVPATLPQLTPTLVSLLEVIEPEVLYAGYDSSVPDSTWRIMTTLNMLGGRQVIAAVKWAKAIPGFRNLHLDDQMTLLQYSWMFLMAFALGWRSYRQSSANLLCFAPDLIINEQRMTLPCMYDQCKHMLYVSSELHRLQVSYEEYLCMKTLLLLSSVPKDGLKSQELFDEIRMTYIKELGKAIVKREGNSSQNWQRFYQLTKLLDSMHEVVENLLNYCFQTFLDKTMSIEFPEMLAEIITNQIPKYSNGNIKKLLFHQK
3',5'-cyclic-AMP phosphodiesterase 4B (Homo sapiens), sequence (Q07343 whole entry, looked up): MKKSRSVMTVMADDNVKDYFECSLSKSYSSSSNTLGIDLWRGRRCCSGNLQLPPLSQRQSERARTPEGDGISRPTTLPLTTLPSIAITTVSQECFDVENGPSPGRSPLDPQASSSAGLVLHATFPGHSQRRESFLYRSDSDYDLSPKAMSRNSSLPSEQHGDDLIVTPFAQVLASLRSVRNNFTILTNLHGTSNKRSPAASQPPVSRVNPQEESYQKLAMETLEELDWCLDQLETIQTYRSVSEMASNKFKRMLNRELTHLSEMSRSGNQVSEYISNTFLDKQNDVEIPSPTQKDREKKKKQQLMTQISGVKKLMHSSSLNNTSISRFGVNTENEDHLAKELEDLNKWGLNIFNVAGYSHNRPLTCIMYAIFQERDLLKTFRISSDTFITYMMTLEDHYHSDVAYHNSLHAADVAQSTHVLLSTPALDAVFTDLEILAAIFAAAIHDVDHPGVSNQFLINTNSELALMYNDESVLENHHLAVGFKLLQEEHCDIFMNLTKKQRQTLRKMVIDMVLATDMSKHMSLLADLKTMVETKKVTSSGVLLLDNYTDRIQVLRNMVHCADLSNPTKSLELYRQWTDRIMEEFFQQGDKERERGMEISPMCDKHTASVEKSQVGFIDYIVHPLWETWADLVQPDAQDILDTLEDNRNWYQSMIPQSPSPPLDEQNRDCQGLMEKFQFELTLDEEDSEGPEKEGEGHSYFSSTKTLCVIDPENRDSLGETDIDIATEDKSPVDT
Cytochrome P450 3A4 (Homo sapiens), sequence (P08684 whole entry, looked up): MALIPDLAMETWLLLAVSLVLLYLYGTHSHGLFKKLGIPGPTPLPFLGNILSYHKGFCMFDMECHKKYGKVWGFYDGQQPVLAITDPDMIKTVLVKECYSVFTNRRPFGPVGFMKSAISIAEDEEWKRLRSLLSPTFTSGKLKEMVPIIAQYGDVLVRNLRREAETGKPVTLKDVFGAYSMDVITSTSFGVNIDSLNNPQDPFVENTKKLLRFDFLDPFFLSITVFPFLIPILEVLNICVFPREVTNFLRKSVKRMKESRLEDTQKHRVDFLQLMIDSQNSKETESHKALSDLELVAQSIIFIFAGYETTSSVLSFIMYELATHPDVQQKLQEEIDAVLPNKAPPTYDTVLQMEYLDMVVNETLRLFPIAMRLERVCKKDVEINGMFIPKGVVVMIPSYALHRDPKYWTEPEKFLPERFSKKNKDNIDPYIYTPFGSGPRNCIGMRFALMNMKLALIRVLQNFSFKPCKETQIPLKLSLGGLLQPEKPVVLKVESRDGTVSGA

Consider `CC(C)CN1CC[C@@]2(CCCN(C(=O)c3ccco3)C2)C1`, for which the Potency in assay [1] was > 11.4 µM (inactive); in [5], > 46 µM (inactive). In addition, the figures for the activity change, negative = inhibition in [2], in assay [3] and in assay [9] were -7.86% (inactive), 7.22% (inactive) and 3.8% (inactive), respectively. Moreover, the activity, negative = inhibition in [4] was -2.85% (inactive). For the same compound, the Potency entry in assay [6], in assay [7] and in assay [8] was “inactive” each time. Besides, the max response was determined as 3.5% in assay [9] (setting [11]) and 8.53% in assay [9] (setting [12]). Further, the result in assay [10] was inactive.

With `COCC(=O)N1CCC2(CC1)CN(c1ccccc1)C2`, the Potency was > 11.4 µM (inactive) in assay [1] and > 46 µM (inactive) in [5]. Further, the activity change, negative = inhibition is -8.7% (inactive) in assay [2], 2.5% (inactive) in assay [3] and 4.95% (inactive) in assay [9]. In assay [4], the activity, negative = inhibition was 10.6% (inactive). The Potency entry in [6] and in [7] was “inactive” each time. The max response turned out to be 15% in [9] (setting [11]) and 21.1% in [9] (setting [12]). In assay [10], the outcome was inactive.

On to `COCC(=O)N1CCC[C@@]2(CCN(c3ccccc3)C2)C1`, for which the Potency is > 11.4 µM (inactive) in assay [1] and > 46 µM (inactive) in [5]. For the same compound, the activity change, negative = inhibition is -8.85% (inactive) in assay [2], -13.7% (inactive) in assay [3] and -2.7% (inactive) in [9]. Further, the activity, negative = inhibition in assay [4] was 8.14% (inactive). Further, the Potency entry in assay [6] and in assay [7] was “inactive” throughout. For the same compound, the max response in [9] (setting [11]) worked out at 17.9%; in assay [9] (setting [12]), 18%. For the same compound, in [10], the result was inactive.

Take `CS(=O)(=O)N1CCC2(CC1)CN(Cc1ccccc1)C2`: the Potency is > 11.4 µM (inactive) in [1] and > 46 µM (inactive) in assay [5]. The activity change, negative = inhibition was -4.28% (inactive) in assay [2], -8.71% (inactive) in assay [3] and 3.83% (inactive) in [9]. Besides, the activity, negative = inhibition in [4] was -7.57% (inactive). The Potency entry in assay [6] and in [7] was “inactive” each time. For the same compound, the max response in assay [9] (setting [11]) was 6.73%; in assay [9] (setting [12]) it was 15%. Besides, the outcome in assay [10] was inactive.

`CC(=O)N1CCC[C@@]2(CCN(C(=O)Nc3ccccc3)C2)C1`: the results for the Potency in assay [1] and in assay [5] were > 11.4 µM (inactive) and > 46 µM (inactive), respectively. Moreover, the activity change, negative = inhibition was 10.4% (inactive) in assay [2], 22.8% (inactive) in assay [3] and 3.44% (inactive) in assay [9]. Further, the activity, negative = inhibition in [4] is -3.7% (inactive). For the same compound, the Potency result in assay [6] and in assay [7] was “inactive” in each case. Moreover, the values for the max response in [9] (setting [11]) and in assay [9] (setting [12]) were -12.3% and -5.99%, respectively. For the same compound, the result in assay [10] was inactive.

As for `O=S(=O)(c1ccccc1)N1CCC2(CC1)CN(c1ccccc1)C2`, the Potency in assay [1] was > 11.4 µM (inactive); in assay [5], > 46 µM (inactive). The activity change, negative = inhibition was 3.38% (inactive) in assay [2], 8.23% (inactive) in [3] and 4.76% (inactive) in [9]. The activity, negative = inhibition in assay [4] is -6.85% (inactive). Also, the Potency entry in [6] and in [7] was “inactive” throughout. Moreover, the max response in [9] (setting [11]) was determined as 12.5%; in [9] (setting [12]), 18.4%. Also, the outcome in assay [10] was inactive.

As to `O=S(=O)(c1ccccc1)N1CCC2(CCN(c3cccc(-c4ccccc4)c3)CC2)CC1`, the Potency in [1] is > 11.4 µM (inactive); in [5], > 46 µM (inactive). Besides, the activity change, negative = inhibition is -5.65% (inactive) in assay [2], -3.11% (inactive) in assay [3] and 5.8% (inactive) in assay [9]. The activity, negative = inhibition in assay [4] is -8.83% (inactive). The Potency entry in assay [6] and in [7] was “inactive” each time. The max response stood at 17.8% in assay [9] (setting [11]) and 24.9% in assay [9] (setting [12]). Besides, in assay [10], the outcome was inactive.

Turning to `O=C(Nc1ccccc1)N1CC[C@@]2(CCCN(C(=O)c3ccncc3)C2)C1`, the Potency was > 11.4 µM (inactive) in [1] and > 46 µM (inactive) in assay [5]. Besides, the activity change, negative = inhibition in assay [2] is -15.8% (inactive); in assay [3], -4.67% (inactive); in [9], 1.5% (inactive). The activity, negative = inhibition in assay [4] was -5.93% (inactive). Also, the Potency entry in assay [6], in assay [7] and in assay [8] was “inactive” each time. In addition, the max response in assay [9] (setting [11]) is 13.8%; in assay [9] (setting [12]), 15.1%. Besides, the outcome in assay [10] was inactive.

In the case of `c1ccc(-c2cccc(N3CCCC4(CCNCC4)C3)c2)cc1`, the Potency was > 11.4 µM (inactive) in assay [1] and > 46 µM (inactive) in [5]. Further, the values for the activity change, negative = inhibition in [2], in [3] and in assay [9] were 11.2% (inactive), -11% (inactive) and 2.43% (inactive), respectively. Moreover, in assay [4], the activity, negative = inhibition was 8.57% (inactive). Besides, the Potency entry in assay [6] and in assay [7] was “inactive” in each case. Further, the figures for the max response in assay [9] (setting [11]) and in assay [9] (setting [12]) were -2.04% and 1.36%, respectively. In addition, in assay [10], the result was inactive.

`Cc1noc(C)c1C(=O)N1CCC[C@@]2(CCN(c3ccccn3)C2)C1`: the Potency in assay [1] is > 11.4 µM (inactive); in assay [5] it was > 46 µM (inactive). In addition, the activity change, negative = inhibition is -5.91% (inactive) in assay [2], -10.2% (inactive) in assay [3] and -1.14% (inactive) in [9]. Also, the activity, negative = inhibition in assay [4] was -3.33% (inactive). The Potency result in [6] and in assay [7] was “inactive” in each case. Further, the max response in assay [9] (setting [11]) turned out to be 20%; in assay [9] (setting [12]), 24.9%. The outcome in assay [10] was inactive.
